Source: PubChem (National Center for Advancing Translational Sciences (NCATS))
HP1b binding inh: HP1-beta chromodomain-methylated histone interaction inhibition; Potency, µM (highest dose often 114 µM), most hits filed as inhibitors; AID 540317; 390,000 compounds, 0.56% hits; P83916; AlphaScreen HP1-beta / biotin-H3K9me3 peptide binding; note: nearly all actives have a fitted effect of over 70% in size
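AlphaScreen: HP1-beta (50 nM) preformed 30 min with biotin-H3(1-18)K9me3 peptide (50 nM) in PBS pH 7.4, 0.01% Tween-20. Compound added for 30 min at RT, then streptavidin donor/nickel chelate acceptor beads (10 ug/mL) for 30 min.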
Six1-Eya2 blk: Six1/Eya2 interaction inhibition; Q15475+O00167; AlphaScreen GST-Six1/His-Eya2 binding, biochemical; active compounds read low; activity change, % (no concentration beside the values); 360,000 compounds, 0.56% hits; AID 651725; in the data active = activity change below about -65%; inconclusive = mostly about -30% to -63%
Target sequence (O00167 whole entry, looked up): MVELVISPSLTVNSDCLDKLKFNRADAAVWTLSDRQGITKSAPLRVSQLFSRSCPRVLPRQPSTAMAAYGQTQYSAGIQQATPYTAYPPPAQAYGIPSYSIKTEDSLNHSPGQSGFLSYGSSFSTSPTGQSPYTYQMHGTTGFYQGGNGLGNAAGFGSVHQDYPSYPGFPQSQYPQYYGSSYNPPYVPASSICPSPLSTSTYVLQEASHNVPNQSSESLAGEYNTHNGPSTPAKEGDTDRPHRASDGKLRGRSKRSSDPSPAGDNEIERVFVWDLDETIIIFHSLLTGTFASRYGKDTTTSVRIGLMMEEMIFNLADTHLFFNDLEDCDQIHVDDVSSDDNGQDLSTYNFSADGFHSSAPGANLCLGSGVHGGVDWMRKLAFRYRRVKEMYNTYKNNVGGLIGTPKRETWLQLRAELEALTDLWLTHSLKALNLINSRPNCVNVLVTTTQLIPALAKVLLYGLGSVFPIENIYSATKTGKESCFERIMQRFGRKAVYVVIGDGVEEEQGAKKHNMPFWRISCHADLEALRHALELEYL
Target sequence (Q15475 whole entry, looked up): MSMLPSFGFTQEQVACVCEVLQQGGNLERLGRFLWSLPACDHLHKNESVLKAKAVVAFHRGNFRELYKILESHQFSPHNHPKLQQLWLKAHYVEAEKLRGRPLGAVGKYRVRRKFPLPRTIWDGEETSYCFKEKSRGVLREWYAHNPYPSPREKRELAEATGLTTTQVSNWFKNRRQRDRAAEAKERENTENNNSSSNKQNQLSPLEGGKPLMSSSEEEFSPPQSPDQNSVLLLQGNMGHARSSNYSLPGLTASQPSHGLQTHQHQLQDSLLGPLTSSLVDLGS
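AlphaScreen luminescence read after one hour at 37 °C in darkness. Pin-transferred compounds met GST-Six1 and His-Eya2 protein (5X stock 250 nM/500 nM) plus glutathione donor and Ni-chelate acceptor beads (5X, 50 ug/mL).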
JMJD2A Tudor inh: JMJD2A Tudor domain (human) inhibition; Potency, µM (top dose mostly 114 µM), hits mostly inhibitors; AID 504339; AlphaScreen JMJD2A-Tudor / H3K4me3 peptide binding; O75164; 390,000 compounds, 4.4% hits; note: nearly all actives have a fitted effect of over 50% in size
BAZ2B block: BAZ2B (human) inhibition; Q9UIF8; AlphaScreen BAZ2B-H3K14Ac peptide displacement; Potency, µM (series often up to 114 µM), actives largely listed as inhibitors; 360,000 compounds, 4.4% hits; note: nearly all actives have a fitted effect of over 60% in size
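AlphaScreen luminescence quantifies BAZ2B engagement of H3K14Ac peptide; the protein and biotinylated peptide are both at 50 nM final, buffer PBS pH 7.4 with 0.01% Tween-20, all steps at room temperature.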
G9a block: inhibitors of human histone lysine methyltransferase G9a. Q96KQ7. G9a H3K9 monomethylation, AlphaScreen, 2 h. Potency, µM (series often up to 102 µM), actives largely listed as inhibitors. 350,000 compounds, 8.8% hits; note: nearly all actives have a fitted effect of over 75% in size
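Chemiluminescent proximity detection of H3K9 monomethylation, read after 10 min bead incubation in the dark. Reaction: 20 nM G9a, 500 nM biotin-H3K9 peptide, 20 uM SAM cofactor, 2 h, room temperature, following 15 min enzyme-compound preincubation.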
CtBP-E1A blk: inhibitors of CtBP/E1A interaction; AlphaScreen GST-E1A/His-CtBP binding, 1536-well; active compounds read low; 340,000 compounds, 0.49% hits; activity change, % (test concentration not listed); in the data active = activity change below about -65%; inconclusive = mostly about -30% to -63%
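Homogeneous bead-based format: GST-tagged E1A captured on glutathione donor beads, His-tagged CtBP on nickel acceptor beads; compounds precede bead addition by 2 h at 37 °C.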
Each line names hits and unclear results; the compound was inactive in the other large screens. Most compounds without a hit are left out; they make up all but 10% or so of the library. Unless noted, calls come from the whole dose curve; as a rule, active = well fitted inhibition curve with a large enough effect; inconclusive = small, poorly fitted or top-dose-only effect; inactive = no such curve, though single readings can be large or run the other way.

CC1CN(C2CCN(S(=O)(=O)c3ccc4ccccc4c3)CC2)CC(C)O1 (configuration not stated)	HP1b binding inh inconclusive, JMJD2A Tudor inh inconclusive, BAZ2B block 45µM, G9a block 6.3µM
CN(C)c1ccc(CN(Cc2ccco2)C(=O)c2ccco2)cc1	HP1b binding inh inconclusive, Six1-Eya2 blk inconclusive, JMJD2A Tudor inh 32µM, BAZ2B block inconclusive, G9a block 45µM, CtBP-E1A blk inconclusive
CCOc1cc(/C=C2\N=C(SC)SC2=O)cc([N+](=O)[O-])c1OC(C)=O	HP1b binding inh 45µM, BAZ2B block 18µM, G9a block 14µM
COCCNC(=O)CCCC(=O)NCCOC	JMJD2A Tudor inh 25µM
O=C(c1ccco1)N(Cc1ccccc1)Cc1ccccn1	BAZ2B block inconclusive, G9a block 79µM
Cc1ccn2c(Nc3ccccc3)c(-c3ccccn3)nc2c1	Six1-Eya2 blk -73.7, JMJD2A Tudor inh 50.1µM, BAZ2B block 20µM, CtBP-E1A blk -78.3
CC(C)CN1C(=O)c2ccc(C(=O)Nc3ccccc3C(=O)O)cc2C1=O	JMJD2A Tudor inh 22µM, G9a block inconclusive
Cc1[nH]nc2c1C(c1cc(Br)cs1)C(C#N)=C(N)O2 (configuration not stated)	none
Cc1cccc(-n2nc3c(c2NC(=O)c2ccco2)CSC3)c1C	JMJD2A Tudor inh 50µM, G9a block 40µM
Cc1cccc(NC(=O)c2n[nH]c([N+](=O)[O-])c2Br)c1C	G9a block 40µM
CC1=NN(c2ccccc2)C(=O)C1C=Nc1ccc(N(C)C)cc1 (configuration not stated)	HP1b binding inh inconclusive, Six1-Eya2 blk inconclusive, JMJD2A Tudor inh 45µM, BAZ2B block 35µM, CtBP-E1A blk inconclusive (no result: G9a block)
O=c1c2cccnc2n(Cc2ccccc2F)c(=O)n1Cc1ccccc1Cl	none (no result: Six1-Eya2 blk, CtBP-E1A blk)
CC(C)N(C(=O)Cn1cc(SCC(=O)NCC2CCCO2)c2ccccc21)C(C)C (configuration not stated)	none
O=C(NNC(=S)NC(=O)c1ccccc1)c1cccc([N+](=O)[O-])c1	G9a block 28.2µM
CCCC(C1=C(O)CC(C)(C)CC1=O)C1C(=O)CC(C)(C)CC1=O (configuration not stated)	G9a block 28µM
COc1ccc(/C=C/C(=O)Nc2ccc(N3CCOCC3)cc2)cc1	none
CC(C)(C)C1CCC(OCC(O)CN2CCCC2)CC1 (configuration not stated)	none (no result: G9a block)
Cc1ccc(NC(=O)c2nc(S(=O)(=O)Cc3ccccc3C)ncc2Cl)cc1C	JMJD2A Tudor inh 13µM, G9a block 45µM
Cc1c(C(=O)N(Cc2ccc(N(C)C)cc2)Cc2ccco2)oc2cc(Br)ccc12	HP1b binding inh inconclusive, JMJD2A Tudor inh 18µM, BAZ2B block inconclusive, G9a block inconclusive (no result: Six1-Eya2 blk, CtBP-E1A blk)
Cc1ccc(N/C(=C\C(=O)c2ccccc2)C(=O)O)cc1	JMJD2A Tudor inh inconclusive, BAZ2B block 56µM, G9a block inconclusive
O=C(NC(=S)N1CCCc2ccccc21)c1ccccc1	JMJD2A Tudor inh inconclusive, BAZ2B block inconclusive
C/C(=N\NC(=O)c1cc(-c2ccccn2)nc2ccccc12)c1cccc([N+](=O)[O-])c1	none (no result: BAZ2B block)
CCCC1SCC(C)(C)NC1=O (configuration not stated)	none (no result: BAZ2B block, G9a block)
O=[N+]([O-])c1ccccc1S(=O)(=O)N1CCN(Cc2ccc3c(c2)OCO3)CC1	HP1b binding inh 15.8µM, BAZ2B block 50.1µM, G9a block 10µM (no result: CtBP-E1A blk)
COc1cccc(-n2c(CCn3nc(C)c([N+](=O)[O-])c3C)n[nH]c2=S)c1	HP1b binding inh inconclusive, JMJD2A Tudor inh 11.2µM, G9a block 25.1µM
COc1ccc(N2CC(C(=O)N3CCN(S(=O)(=O)c4ccc(F)c(F)c4)CC3)CC2=O)c(OC)c1 (configuration not stated)	none (no result: BAZ2B block, G9a block)
COc1ccc(N2CCN(C(=O)c3cn(CC(C)C)c(=O)c4c3c3ccccc3n4C)CC2)cc1	HP1b binding inh inconclusive, JMJD2A Tudor inh 35µM, BAZ2B block 25µM, G9a block inconclusive (no result: Six1-Eya2 blk, CtBP-E1A blk)
CNC(=O)c1ccc(NC(=O)c2nsc3ccccc23)cc1	none (no result: Six1-Eya2 blk, CtBP-E1A blk)
Cc1nn(CC(=O)NCCc2ccco2)c(=O)c2nn(-c3ccccc3)c(C)c12	BAZ2B block inconclusive, G9a block inconclusive (no result: CtBP-E1A blk)
O=C(/C=C/c1ccco1)Nc1ccc(Oc2ccc(Cl)cc2)cc1	BAZ2B block inconclusive
N#Cc1ccc(OCC(=O)Nc2cc(S(=O)(=O)N3CCOCC3)ccc2N2CCOCC2)cc1	G9a block 70.8µM
CSc1ccc(/C=N/Nc2nc(C)cc(=O)[nH]2)cc1	JMJD2A Tudor inh inconclusive, CtBP-E1A blk inconclusive
CC1CCCC(N2CCN(C(=O)c3cccc(F)c3)CC2)C1 (configuration not stated)	HP1b binding inh inconclusive, JMJD2A Tudor inh 4.5µM, BAZ2B block 50µM, G9a block inconclusive
CC(C)C(=O)Nc1nc2ccc(S(C)(=O)=O)cc2s1	none (no result: G9a block)
Cc1ccc(C)c(OCC(=O)Nc2ccc(N3CCOCC3)cc2N2CCOCC2)c1	JMJD2A Tudor inh inconclusive, BAZ2B block inconclusive, G9a block inconclusive
O=C(OCC#CCSc1nnc(-c2cccc3ccccc23)o1)c1ccc(OC(F)(F)F)cc1	none (no result: HP1b binding inh, Six1-Eya2 blk, BAZ2B block, G9a block, CtBP-E1A blk)
O=C1S/C(=C\C=C\c2ccco2)C(=O)N1c1ccc(O)cc1	HP1b binding inh inconclusive, JMJD2A Tudor inh inconclusive, BAZ2B block 45µM, G9a block 40µM
COc1cccc(C2CC(=O)Nc3c2c(=O)[nH]c2ncnn32)c1 (configuration not stated)	JMJD2A Tudor inh 35µM
Cc1ccc(Cn2c(SCC(=O)C(C)(C)C)nc3ccsc3c2=O)cc1	none (no result: Six1-Eya2 blk, CtBP-E1A blk)
Cc1c(NC(=O)CSc2nc3ccccc3s2)c(=O)n(-c2ccccc2)n1C	G9a block 50µM
NCCCC(N)CC(=O)NC1CNC(=O)C(C2CC(O)N=C(N)N2)NC(=O)/C(=C/NC(N)=O)NC(=O)C(CO)NC(=O)C(CO)NC1=O (configuration not stated)	none (no result: HP1b binding inh, Six1-Eya2 blk, JMJD2A Tudor inh, BAZ2B block, CtBP-E1A blk)
Cc1c(Cc2ccc3c(c2)OCO3)sc(NC(=O)c2cccc3ccccc23)c1C(N)=O	HP1b binding inh inconclusive, JMJD2A Tudor inh inconclusive, BAZ2B block inconclusive, G9a block 7.08µM
Cc1ccc2nc(-c3ccncc3)c(Nc3ccccc3C)n2c1	none (no result: Six1-Eya2 blk, CtBP-E1A blk)
Oc1ccc(Cl)c2cccnc12	Six1-Eya2 blk -91, JMJD2A Tudor inh 18µM, CtBP-E1A blk -95 (no result: BAZ2B block)
CCC12CC3CC(C1)CC(C(=O)Nc1nn[nH]n1)(C3)C2	JMJD2A Tudor inh 25.1µM, BAZ2B block inconclusive, G9a block 20µM
Cc1ccc2nc(-c3cccc(N)c3)oc2c1	none
O=[N+]([O-])c1cc(-c2cnc3ccccc3n2)ccc1Oc1ccc(Cl)cc1	BAZ2B block inconclusive, G9a block 14µM
CCCCn1c(N)c(N(CCC(C)C)C(=O)c2ccc(C)c(S(=O)(=O)N3CCOCC3)c2)c(=O)[nH]c1=O	G9a block inconclusive
CCn1c(-c2cccc(Br)c2)n[nH]c1=S	JMJD2A Tudor inh 7.9µM, G9a block inconclusive
CCOC(=O)c1[nH]c(C)c(CCC(=O)N2CCN(c3ccc(Cl)cc3)CC2)c1C	JMJD2A Tudor inh inconclusive, BAZ2B block inconclusive, G9a block inconclusive (no result: Six1-Eya2 blk, CtBP-E1A blk)
